Reference: PubChem BioAssay (NCI)
This is part of a sample that, as a whole, favours compounds with a hit. Of some 83,000 tested, about 20% had one in any assay.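 Activity criterion: percent growth below 10, measured after cells in 96-well plates were exposed to a single compound concentration for 48 hours.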 Calls of active or inactive are those of the source.

Columns and labels:
Assay in all cases: NCI-60 one-dose screen, 48 h (100 = growth as untreated, 0 = no growth, -100 = all killed)
HT29 colon = details: 10 µM unless noted
SNB-75 CNS = details: 10 µM unless noted
SNB-19 CNS = details: 10 µM unless noted
U251 CNS = details: 10 µM unless noted
PC-3 prostate = details: 10 µM unless noted
SK-MEL-5 melanoma = details: 10 µM unless noted
UACC-62 melanoma = details: 10 µM unless noted
LOX IMVI melanoma = details: 10 µM unless noted
SK-MEL-28 melanoma = details: 10 µM
SK-MEL-2 melanoma = details: 10 µM unless noted
EKVX NSCLC = details: 10 µM unless noted
SN12C renal = details: 10 µM unless noted
UO-31 renal = details: 10 µM unless noted
TK-10 renal = details: 10 µM unless noted
ACHN renal = details: 10 µM unless noted
CAKI-1 renal = details: 10 µM unless noted
A498 renal = details: 10 µM unless noted
CCRF-CEM leukemia = details: 10 µM unless noted
MOLT-4 leukemia = details: 10 µM unless noted
SR leukemia = details: 10 µM unless noted

Measured: growth

NCCCNc1nc2ccccc2c2c(=O)c3cc(F)ccc3sc12
inactive: SNB-75 CNS 25% | SNB-19 CNS 44.4% | PC-3 prostate 18.9% | SK-MEL-5 melanoma 76.4% | SK-MEL-2 melanoma 50.6% | EKVX NSCLC 35.6% | SN12C renal 41.7% | UO-31 renal 23% | CAKI-1 renal 33.8% | A498 renal 20.5%
active: HT29 colon -50.9% | U251 CNS -56.1% | UACC-62 melanoma -76.1% | LOX IMVI melanoma -92.1% | SK-MEL-28 melanoma 0.2% | TK-10 renal -46.6% | ACHN renal -66.7% | CCRF-CEM leukemia 0.338% | MOLT-4 leukemia -35% | SR leukemia 9.08%

CCC1=C[C@]2(C3CC(=O)N(c4ccccc4)C3=O)CC(C(C)(C)C)C[C@@H]2[C@@H]2C(=O)N(c3ccccc3)C(=O)[C@H]12 (some centres undefined)
inactive: HT29 colon 74.3% | SNB-75 CNS 66.3% | SNB-19 CNS 86.2% | U251 CNS 79.1% | PC-3 prostate 56.7% | SK-MEL-5 melanoma 92.1% | UACC-62 melanoma 71.9% | LOX IMVI melanoma 93.1% | SK-MEL-28 melanoma 92.6% | SK-MEL-2 melanoma 82.8% | EKVX NSCLC 74.3% | SN12C renal 89.2% | UO-31 renal 73.1% | TK-10 renal 99.7% | ACHN renal 90.5% | CAKI-1 renal 71.4% | A498 renal 88% | CCRF-CEM leukemia 86.2% | MOLT-4 leukemia 80.4% | SR leukemia 80.4%

COc1cccc2c(=O)c3c(sc12)c(NCCCNCCO)nc1ccccc13
active: HT29 colon -43.8% | MOLT-4 leukemia 1.38% | SR leukemia 0.0565%
inactive: SNB-75 CNS 17.2% | SNB-19 CNS 63.6% | U251 CNS 14.4% | PC-3 prostate 45% | SK-MEL-5 melanoma 72.6% | UACC-62 melanoma 77.4% | LOX IMVI melanoma 37.2% | SK-MEL-28 melanoma 81.9% | SK-MEL-2 melanoma 94.1% | EKVX NSCLC 53.9% | SN12C renal 56.5% | UO-31 renal 27.4% | TK-10 renal 58.6% | ACHN renal 33.6% | CAKI-1 renal 48.1% | A498 renal 14.5% | CCRF-CEM leukemia 29.2%

N#C/C(=C\c1c(-c2ccccc2)[nH]c2ccccc12)C(=O)c1ccccc1
inactive: HT29 colon 16.4% | SNB-75 CNS 16.8% | SNB-19 CNS 44.5% | U251 CNS 43.3% | PC-3 prostate 44.5% | SK-MEL-5 melanoma 21.6% | UACC-62 melanoma 36.3% | LOX IMVI melanoma 54.2% | SK-MEL-28 melanoma 55.4% | SK-MEL-2 melanoma 47.8% | EKVX NSCLC 68.5% | SN12C renal 54.4% | UO-31 renal 37.5% | TK-10 renal 74.5% | ACHN renal 65.9% | CAKI-1 renal 42.4% | A498 renal 57.9% | MOLT-4 leukemia 38.9% | SR leukemia 52.3%

O=C1C(=O)c2c(ccc3ccccc23)-c2ccccc21
inactive: HT29 colon 61.5% | SNB-75 CNS 26.2% | SNB-19 CNS 18.9% | EKVX NSCLC 100% | TK-10 renal 14.7% | A498 renal 108%
active: U251 CNS 1.64% | PC-3 prostate 5.79% | SK-MEL-5 melanoma -69.9% | UACC-62 melanoma -25.2% | LOX IMVI melanoma -33.2% | SK-MEL-28 melanoma 3.64% | SK-MEL-2 melanoma -68.8% | SN12C renal -38.6% | UO-31 renal -32.4% | ACHN renal 1.97% | CAKI-1 renal -17% | MOLT-4 leukemia -31.3% | SR leukemia 5.07%

COc1cccc(C(=O)Cn2cc(/C=C(\C#N)S(=O)(=O)c3ccccc3)c3ccccc32)c1
inactive: HT29 colon 111% | SNB-75 CNS 92.6% | SNB-19 CNS 95.4% | U251 CNS 103% | PC-3 prostate 109% | SK-MEL-5 melanoma 92.4% | UACC-62 melanoma 87.5% | LOX IMVI melanoma 94.8% | SK-MEL-28 melanoma 112% | SK-MEL-2 melanoma 85.9% | EKVX NSCLC 114% | SN12C renal 83.7% | UO-31 renal 70.4% | TK-10 renal 106% | ACHN renal 111% | CAKI-1 renal 118% | MOLT-4 leukemia 103% | SR leukemia 99.4%
active: A498 renal -75.9%

Cn1c(/C=C(\C#N)c2cccc(C(F)(F)F)c2)nc2c(N3CCOCC3)nc(Cl)nc21
inactive: SNB-19 CNS 56.3% | A498 renal 10.8% | SR leukemia 10.3%
active: HT29 colon -41.5% | SNB-75 CNS -22.7% | U251 CNS 2.31% | PC-3 prostate -42.6% | SK-MEL-5 melanoma 9.34% | UACC-62 melanoma -81.1% | LOX IMVI melanoma -87.9% | SK-MEL-28 melanoma -87.2% | SK-MEL-2 melanoma -21.2% | EKVX NSCLC -76.2% | SN12C renal -0.107% | UO-31 renal -100% | TK-10 renal -67% | ACHN renal -100% | CAKI-1 renal -94% | CCRF-CEM leukemia 4.85% | MOLT-4 leukemia -14.3%

CCCCN1CCN(c2ccc3nc(-c4ccc5nc(-c6ccc(C(F)(F)F)cc6)[nH]c5c4)[nH]c3c2)CC1
inactive: SK-MEL-5 melanoma 10.8%
active: HT29 colon -49.5% | SNB-75 CNS -93.6% | SNB-19 CNS -91.4% | U251 CNS -86.6% | PC-3 prostate -77% | UACC-62 melanoma -31.6% | LOX IMVI melanoma -89.5% | SK-MEL-28 melanoma -88.3% | SK-MEL-2 melanoma -47.5% | EKVX NSCLC -72.4% | SN12C renal -80.9% | UO-31 renal -82.8% | TK-10 renal -71.3% | ACHN renal -99.5% | CAKI-1 renal -77.1% | CCRF-CEM leukemia -32.6% | MOLT-4 leukemia -61% | SR leukemia -46.8%

N#CC(C#N)=Cc1c(-c2ccccc2)[nH]c2ccccc12
inactive: HT29 colon 14.3% | SNB-19 CNS 37.8% | U251 CNS 32.1% | SK-MEL-5 melanoma 14.9% | UACC-62 melanoma 32.2% | LOX IMVI melanoma 48.3% | SK-MEL-28 melanoma 42.7% | SK-MEL-2 melanoma 45.7% | EKVX NSCLC 66% | SN12C renal 44.3% | UO-31 renal 38.9% | TK-10 renal 67.6% | ACHN renal 65.5% | CAKI-1 renal 38.6% | MOLT-4 leukemia 26.9% | SR leukemia 32.2%
active: SNB-75 CNS 2.62% | PC-3 prostate 9.36% | A498 renal -3.79%

COc1ccc2occ(C3=C(c4c[nH]c5ccccc45)C(=O)NC3=O)c2c1
inactive: HT29 colon 17.2% | SNB-75 CNS 16.6% | SNB-19 CNS 51.1% | U251 CNS 43.6% | PC-3 prostate 62.7% | SK-MEL-5 melanoma 47.4% | UACC-62 melanoma 37.9% | LOX IMVI melanoma 44.9% | SK-MEL-28 melanoma 58.6% | SK-MEL-2 melanoma 43.7% | EKVX NSCLC 49.4% | SN12C renal 38.4% | UO-31 renal 40.4% | TK-10 renal 81.5% | ACHN renal 70.2% | CAKI-1 renal 36.6% | CCRF-CEM leukemia 51.9% | MOLT-4 leukemia 30.2% | SR leukemia 29.4%

Cc1cc2c(c(C)c1Cl)C(=O)/C(=C/c1ccco1)O2
inactive: HT29 colon 98.3% | SNB-75 CNS 76.7% | SNB-19 CNS 95.2% | U251 CNS 96.2% | PC-3 prostate 98.5% | SK-MEL-5 melanoma 69.9% | UACC-62 melanoma 88.7% | LOX IMVI melanoma 93% | SK-MEL-28 melanoma 107% | SK-MEL-2 melanoma 102% | EKVX NSCLC 83.4% | SN12C renal 96% | UO-31 renal 78.3% | TK-10 renal 93.9% | ACHN renal 92.2% | CAKI-1 renal 93.7% | A498 renal 104% | CCRF-CEM leukemia 95.6% | MOLT-4 leukemia 97.3% | SR leukemia 69.7%

O=C(Nc1ccc(N2CCNCC2)cn1)c1[nH]ncc1Nc1ncnc2sccc12
inactive: SNB-75 CNS 59.5% | SNB-19 CNS 48.7% | PC-3 prostate 23.7% | SK-MEL-5 melanoma 58.2% | UACC-62 melanoma 74.7% | SK-MEL-2 melanoma 85.7% | EKVX NSCLC 65.8% | SN12C renal 66.9% | UO-31 renal 76.1% | TK-10 renal 87.1% | ACHN renal 60.2% | CAKI-1 renal 54.1% | A498 renal 80.7%
active: HT29 colon 2.95% | U251 CNS -51.1% | LOX IMVI melanoma -75.1% | SK-MEL-28 melanoma -81.4% | CCRF-CEM leukemia 5.54% | MOLT-4 leukemia 2.22% | SR leukemia -5.97%

COC(=O)c1ccc(NC(=O)CSc2nc3ccccc3c(=O)n2-c2ccccc2)cc1
inactive: HT29 colon 108% | SNB-75 CNS 92.1% | SNB-19 CNS 99.3% | U251 CNS 102% | PC-3 prostate 103% | SK-MEL-5 melanoma 94% | UACC-62 melanoma 96.3% | LOX IMVI melanoma 98.4% | SK-MEL-28 melanoma 113% | SK-MEL-2 melanoma 105% | EKVX NSCLC 117% | SN12C renal 104% | UO-31 renal 86.4% | TK-10 renal 103% | ACHN renal 103% | CAKI-1 renal 91.5% | A498 renal 96.7% | CCRF-CEM leukemia 92.8% | MOLT-4 leukemia 88% | SR leukemia 88.9%

O=Cc1c(OCc2cnnn2CC(=O)Nc2ccc(Br)cc2)ccc2ccccc12
inactive: HT29 colon 97.8% | SNB-75 CNS 72.6% | SNB-19 CNS 90.4% | U251 CNS 90.4% | PC-3 prostate 90.2% | SK-MEL-5 melanoma 93.9% | UACC-62 melanoma 68.4% | LOX IMVI melanoma 79.5% | SK-MEL-28 melanoma 99.9% | SK-MEL-2 melanoma 102% | EKVX NSCLC 82.1% | SN12C renal 92.9% | UO-31 renal 66.3% | TK-10 renal 93.7% | ACHN renal 80.1% | CAKI-1 renal 93.9% | A498 renal 74.4% | CCRF-CEM leukemia 97.4% | MOLT-4 leukemia 93.7% | SR leukemia 95.9%
